Screens deposited in PubChem BioAssay by several laboratories.
Mac1 fbg inh = inhibitors of CD11b/CD18 adhesion to fibrinogen, primary screen, K562 cells, luminescence. 93,000 compounds, 0.54% hits. inhibition, % at 10 µM. AID 1497, 2009. Integrin beta-2 (Homo sapiens) + Integrin alpha-M (Homo sapiens), P05107+P11215. ATPlite luminescence; Mn2+ added to activate the integrin;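 active = primary inhibition of 50% or more at 10 µM, then 40% or more on retest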
Target sequence (P05107 whole entry, looked up, other chains not shown): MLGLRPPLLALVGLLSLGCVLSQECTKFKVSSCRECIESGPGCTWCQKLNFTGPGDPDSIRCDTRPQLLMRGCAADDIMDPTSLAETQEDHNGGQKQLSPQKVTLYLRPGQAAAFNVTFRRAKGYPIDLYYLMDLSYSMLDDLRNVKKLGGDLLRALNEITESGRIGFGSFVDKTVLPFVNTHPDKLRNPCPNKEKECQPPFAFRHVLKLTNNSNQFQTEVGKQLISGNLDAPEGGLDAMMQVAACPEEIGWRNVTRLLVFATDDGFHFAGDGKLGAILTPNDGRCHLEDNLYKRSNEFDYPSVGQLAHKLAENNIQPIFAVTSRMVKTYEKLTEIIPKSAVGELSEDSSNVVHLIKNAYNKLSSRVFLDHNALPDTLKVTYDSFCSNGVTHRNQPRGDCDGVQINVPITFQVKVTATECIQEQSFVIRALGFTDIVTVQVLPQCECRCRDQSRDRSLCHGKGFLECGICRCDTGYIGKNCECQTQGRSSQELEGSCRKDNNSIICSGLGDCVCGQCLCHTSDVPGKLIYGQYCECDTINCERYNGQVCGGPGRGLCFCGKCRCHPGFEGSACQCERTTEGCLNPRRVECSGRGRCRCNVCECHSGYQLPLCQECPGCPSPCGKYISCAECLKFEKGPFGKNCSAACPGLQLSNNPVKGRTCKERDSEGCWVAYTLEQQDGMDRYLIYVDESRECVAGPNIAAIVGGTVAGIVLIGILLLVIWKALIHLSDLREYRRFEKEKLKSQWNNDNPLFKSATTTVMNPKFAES
Phagocyt inh = inhibitors of macrophage phagocytosis, primary screen, imaging, J774A.1 cells, IgG beads; inhibition, % at 5 µM; J774A.1 macrophage IgG-bead phagocytosis; 110,000 compounds, 0.07% hits;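 active = inhibition above the mean of the plate negative controls plus 5 SD, cut at about 13% in these data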;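 also: phagocytic index as fraction of beads internalized from green versus red external bead signal; plate controls were DMSO negative control for no effect and cytochalasin-D positive control for full effect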
Mac1 fbg enh = enhancers of CD11b/CD18 adhesion to fibrinogen, primary screen, K562 cells, luminescence | Integrin beta-2 (Homo sapiens) + Integrin alpha-M (Homo sapiens), P05107+P11215 | ATPlite luminescence | activation, % at 10 µM | 93,000 compounds, 0.07% hits | AID 1499, 2009;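 active = 10 µM primary screen giving 50% or more activity, confirmed by 40% or more on retest at that dose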
Smad3 inh = Smad3/FoxH1 peptide binding inhibitors, primary screen, biochemical, TR-FRET | 88,000 compounds, 0.29% hits | inhibition, % at 25 µM | TR-FRET Smad3/Dy647-FoxH1 peptide binding, europium anti-His | Mothers against decapentaplegic homolog 3 (Homo sapiens), P84022;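 active = compounds that reduce the energy-transfer binding signal between the protein and its labelled peptide by more than half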;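 also: 0% = Smad3 plus labelled peptide maximal FRET and 100% = peptide-only background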
MRP resist rev = reversal of MRP1-mediated doxorubicin resistance, primary screen, H69AR cells, doxorubicin co-treatment | H69AR cells + 2 uM doxorubicin, CellTiter-Glo, 72 h | AID 602, 2007 | differential viability (reversal), % at 10 µM | 85,000 compounds, 0.04% hits;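 active = viability drop by adding the cancer drug above about 55%, with treated viability meeting a 40% cutoff, limit read from the data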;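 also: viability without doxorubicin minus viability with 2 µM doxorubicin for each compound; larger differential means the compound sensitizes cells more to doxorubicin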
MRP-1 activ = H69AR viability gain despite doxorubicin, primary screen, MRP-1 activator project, H69AR cells, CellTiter-Glo; viability rescue; viability increase, % at 10 µM; 140,000 compounds, 0.61% hits; AID 799, 2007;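 active = viability gain under doxorubicin at or above a set limit, the compound median plus 3 SD, cut at about 4.7% in these data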;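 also: MRP-1 overexpressing cells given doxorubicin 25 µM after compound pretreatment; 18-22 h compound pretreatment then 72 h with doxorubicin before readout; 0% = doxorubicin-only wells and 100% = vehicle-treated cells without doxorubicin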
Numbers without * were called inactive; / = not tested or not shown; [ ] = remark or other dose. Hits are enriched below; roughly 1.2% of the tested compounds scored in any of these assays.

SMILES	Mac1 fbg inh	Phagocyt inh	Mac1 fbg enh	Smad3 inh	MRP resist rev	MRP-1 activ
N#Cc1c(Cl)nc(SCc2ccccc2)nc1-c1ccccc1	74.4*	6.7	-10.0	/	/	-1.7
O=C(Nc1cc(C(F)(F)F)ccc1N1CCOCC1)c1ccccc1	19.0	-0.6	-1.4	/	/	0.5
CCCCc1ccc(NC(=O)c2c(C)noc2C)cc1	-3.1	-1.1	9.5	0.5	22.3	8.7*
O=C1NC(=Nc2ccccc2)SC1Cc1cccc(Cl)c1Cl (stereo unspecified)	/	-2.2	/	/	/	5.7*
COC(=O)c1c(-c2ccc(Br)cc2)csc1NC(=O)Cc1ccc(OC)c(OC)c1	1.5	/	-0.7	/	/	-2.9
N#Cc1c(C(F)(F)F)cc(-c2ccc(Cl)cc2)[nH]c1=O	104.1*	-0.5	-11.2	/	/	-1.3
O=C(NC1(C(F)(F)F)C(=O)Nc2c1c(=O)[nH]c(=O)n2-c1ccccc1)c1cccnc1 (stereo unspecified)	-17.1	0.9	-2.1	8.2	-10.0	-1.2
CCOc1ccc(OCc2ccc(C(=O)N3N=C(C(F)F)CC3(O)C(F)F)o2)cc1 (stereo unspecified)	-5.8	-3.2	-5.3	/	/	-1.2
O=C(NC(Nc1ncc(S(=O)(=O)c2ccc([N+](=O)[O-])cc2)s1)(C(F)(F)F)C(F)(F)F)c1ccc(Cl)cc1	95.9*	-1.9	-5.1	/	/	-2.6
O=C1CC(N2CCC(c3nc4ccccc4o3)CC2)C(=O)N1c1cc(Cl)cc(Cl)c1 (stereo unspecified)	6.6	0.7	1.1	9.2	4.7	8.2*
CC(C)(C)C(=O)Nc1ccc(-c2cn3ccsc3n2)cc1	61.1*	1.8	-8.7	-1.4	-20.1	-0.2
O=C1CC(N2CCC(c3nc4ccccc4o3)CC2)C(=O)N1c1ccc(Cl)cc1 (stereo unspecified)	/	/	/	0.1	-1.0	/
O=C(O)c1ccc(N/N=C/c2cccc(F)c2)cc1	/	-6.8	/	/	/	0.8
CC(/C=N/NC(=O)c1c(Br)cnn1C)=C\c1ccccc1	/	-1.9	/	/	/	0.7
COc1ccc(/C=N\NC(=O)c2cc(O)c(O)c(O)c2)cc1CN1CCN(c2ccc(F)cc2)CC1	-14.8	-6.9	56.8	/	/	11.9*
Cc1cn([C@@H]2C[C@H](O)[C@@H](COC(N)=O)O2)c(=O)[nH]c1=O	/	/	/	5.2	/	/
N[C@@H](CC1=CS(=O)(=O)c2ccc(Cl)cc21)C(=O)O	/	/	/	77.4*	/	/
Cc1ccc2c(c1)c1c3n2CCN(C(=O)C2CC2)C3CCC1 (stereo unspecified)	5.3	/	3.2	11.3	9.4	-3.9
CCc1cc(-c2[nH]ncc2-c2ccc3c(c2)OCO3)c(O)cc1O	69.9*	-0.1	-3.3	3.7	-30.9	-5.3
Cc1ccccc1NC(=O)CC1SC(=O)N(c2ccccc2)C1=O (stereo unspecified)	-0.4	/	-4.7	6.4	7.7	5.4*
Cn1c(N2CCOCC2)nc(-c2ccccc2)c1-c1ccccc1	14.8	-0.9	-3.0	/	/	-2.6
Cc1oc(-c2ccc(Cl)cc2)nc1CN1CCCC(C(=O)NCc2cccnc2)C1 (stereo unspecified)	84.1*	-0.5	-9.9	-4.0	-0.9	-0.7
NC1=NC(=O)/C(=C/c2cn(CCC(=O)O)nc2-c2ccc(Cl)cc2)S1	/	-5.8	/	/	/	5.5*
O[C@H]([C@H](O)[C@@H](O)c1nc2ccccc2[nH]1)[C@@H](O)c1nc2ccccc2[nH]1	/	/	/	26.8	/	/
Cc1noc(C)c1C(=O)Nc1ccc(F)c(F)c1	-7.9	1.3	-1.2	13.8	5.0	-1.0
SMILES	Mac1 fbg inh	Phagocyt inh	Mac1 fbg enh	Smad3 inh	MRP resist rev	MRP-1 activ
Cc1cccc(NC(=S)NNc2ncc(C(F)(F)F)cc2Cl)c1	/	-11.3	/	/	/	1.0
Cc1ccc(C2CC(C(F)(F)F)n3nc(C(=O)NCc4c(C)nn(C)c4C)c(Cl)c3N2)cc1 (stereo unspecified)	43.2	-0.6	-4.2	/	/	6.4*
CC(C)CCn1c(=O)c2ccccc2n2c(CN(C)Cc3ccccc3)nnc12	6.1	2.3	-0.2	1.1	61.5*	-4.2
CCCNC(=O)C(=O)Nc1ccc(N(C)C)cc1	/	/	/	90.9*[fluorescence artefact?]	10.0	0.8
Cc1nn(Cc2c(F)c(F)c(F)c(F)c2F)c(C)c1NC(=O)c1ccc(COc2ccc(F)cc2)o1	/	/	/	/	/	6.7*
Cc1oc(-c2ccc(Cl)cc2)nc1CN1CCCC(C(=O)NCc2ccccn2)C1 (stereo unspecified)	-5.5	-0.4	-2.6	2.1	3.6	-0.3
N#CC(c1ccccc1)c1ccc(C(=O)c2ccc(F)cc2)cc1 (stereo unspecified)	86.9*	-2.0	-7.1	-5.1	-5.7	1.8
COc1ccc(NS(=O)(=O)c2cc(NC(=O)CNC(=O)c3ccc(C)s3)ccc2Cl)cc1	/	1.3	/	/	/	14.3*
C/C(Cl)=C\Cn1c(N2CCCCCC2)nc2c1c(=O)n(C)c(=O)n2C	-2.6	-2.1	4.0	0.4	7.7	-2.3
O=C(c1ccccc1)c1nc2ccccc2n(CCCn2c(=O)c(C(=O)c3ccccc3)nc3ccccc32)c1=O	-9.5	-0.4	131.7*	-8.1	11.6	-3.9
CCc1ccc(CNC(=O)c2cc3c(C)nc4ccccc4c3o2)cc1	93.5*	-0.7	-7.5	-17.9	-5.7	1.9
Cc1ccc(-c2nnc(SCC(=O)Nc3ccc4c(c3)oc3ccccc34)n2C)c(Cl)c1	59.9*	0.1	-8.1	-1.4	-6.1	0.4
Cc1cc(C2=NNC(=NC3CC3)SC2)c(C)n1Cc1ccco1	75.1*	-2.2	18.9	/	/	-5.0
O=C(O)/C=C/C(=O)Nc1ccc2c(c1)C(=O)c1cc(F)ccc1-2	/	/	/	14.3	/	/
O=C(/C(=C/O)N=Nc1ccccc1)c1ccncc1	-1.2	-1.0	1.1	-7.0	0.4	6.3*
CCOC(=O)Cc1csc(NC(=O)CCNS(=O)(=O)c2ccc3c(c2)CCC(=O)N3)n1	-6.5	-0.5	-2.9	-10.4	-4.8	-1.3
CN(C)CCCN1C(=O)C(=O)/C(=C(/O)c2ccc(S(=O)(=O)N(C)C)cc2)C1c1ccncc1 (stereo unspecified)	/	/	/	8.0	3.0	/
O=C1C(=O)c2c(C(=O)c3ccccc3)coc2-c2ccccc21	59.0*	2.1	-0.2	0.1	0.7	-2.2
CC[C@H]1CN(C)[C@@H]2Cc3c([nH]c4ccccc34)C(=O)C[C@H]1[C@H]2C(=O)OC	/	/	/	1.2	/	/
COC(=O)c1c(-c2ccc(C)cc2)csc1NC(=O)Cc1ccc(OC)c(OC)c1	54.4*	-2.6	-3.6	/	/	-1.0
C[C@]1(O)CC[C@H]2[C@H]3CC=C4N5CCN=C5CC[C@@]4(C)[C@@H]3CC[C@@]21C	/	/	/	-10.2	/	/
O=C(NC(=S)Nc1ccccc1N1CCCC1)c1ccc(-c2cccc([N+](=O)[O-])c2)o1	-1.8	-0.8	21.8	-3.5	21.5	-1.8
O=C(O)CC(NS(=O)(=O)c1cccc2nsnc12)c1ccc(F)cc1 (stereo unspecified)	60.1*	0.7	-9.1	5.0	14.3	-1.8
C/C(=N\NC(=O)c1ccncc1)c1ccccc1Cl	/	/	/	-6.9	/	/
CCCn1ncc(OC)c(Cl)c1=O	-1.8	-0.6	-1.6	/	/	-0.8
O=C(O)c1ccc(/C=N/N=C2c3ccccc3-c3ccccc32)cc1	/	/	/	10.5	/	/
